Experimental data as given in PubChem BioAssay (NCI).
Values joined by “and” are separate entries in the source; they are usually repeats but may differ in a detail not shown here. Identical values can stand only once. About 79,000 compounds went through this panel and 15% of them were active in at least one assay; those are over-represented in the sample as a whole. A structure can be active in one record and inactive in another. Active and inactive are the calls of the source. Rule as the data show it: active = growth inhibition above about 70%; inactive = the rest. Where a SMILES comes first, the peptide text is derived from it. [ ]: non-standard residue; d: D form. ξ: configuration not given here. ξV = CC(C)C(N)C(=O)O

Assays:
[1] = NCI Yeast Anticancer Drug Screen. Data for the rad50 strain (AID 155);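 also: 0% = growth of vehicle-only cultures of the same strain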; details: S. cerevisiae rad50 strain growth inhibition, stronger effect = higher value
Outline: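 Genetically altered yeast (DNA repair pathway); compound treatment; growth inhibition vs vehicle ctrl.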

[2] = NCI Yeast Anticancer Drug Screen. Data for the mec2-1 strain (AID 157); details: S. cerevisiae mec2-1 strain, stronger effect = higher value
Outline: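 Readout is yeast growth inhibition, normalised to vehicle-treated controls, in the mec2-1 strain exposed to compound.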

[3] = NCI Yeast Anticancer Drug Screen. Data for the sgs1 mgt1 strain (AID 161);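 also: 0% = growth of cultures given vehicle only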; details: S. cerevisiae sgs1 mgt1 strain, stronger effect = higher value
Outline: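 Percent growth inhibition was derived by comparing compound-exposed mutant yeast with vehicle-exposed cultures. The strain carries alterations in DNA damage repair.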

[4] = NCI Yeast Anticancer Drug Screen. Data for the cln2 rad14 strain (AID 165);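 also: 0% = growth equal to vehicle treated cultures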; details: S. cerevisiae cln2 rad14 strain, stronger effect = higher value
Outline: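 Relative to vehicle controls, growth inhibition of compound-treated cln2 rad14 yeast was recorded.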

[5] = NCI Yeast Anticancer Drug Screen. Data for the mlh1 rad18 strain (AID 175); details: S. cerevisiae mlh1 rad18 strain growth inhibition, stronger effect = higher value
Outline: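 Test agents were incubated with a yeast strain of defined genotype (DNA damage repair defect). Inhibition of growth was derived by comparison with vehicle-exposed cultures.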

[6] = NCI Yeast Anticancer Drug Screen. Data for the bub3 strain (AID 167); details: S. cerevisiae bub3 mutant strain, stronger effect = higher value
Outline: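 Yeast carrying a defined mutation is treated with each compound, and growth is compared with that of vehicle-exposed cells to give inhibition.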

[7] = at 5.0 µM (retest, dose inferred, filed as 0.5)
[8] = at 50.0 µM (retest, dose inferred, filed as 5.0)

Row | SMILES | growth inhibition [1, 7] | growth inhibition [1, 8] | growth inhibition ([1]; at 50.0 µM) | growth inhibition [2, 7] | growth inhibition [2, 8] | growth inhibition ([2]; at 50.0 µM) | growth inhibition [3, 7] | growth inhibition [3, 8] | growth inhibition ([3]; at 50.0 µM) | growth inhibition [4, 7] | growth inhibition [4, 8] | growth inhibition ([4]; at 50.0 µM) | growth inhibition [5, 7] | growth inhibition [5, 8] | growth inhibition ([5]; at 50.0 µM) | growth inhibition [6, 7] | growth inhibition [6, 8] | growth inhibition ([6]; at 50.0 µM)
1 | CN(C)CCCN=c1c2ccccc2n(O)c2cccc([N+](=O)[O-])c12 | 6% (inactive) | 2% (inactive) | 72.5% (active) | 23% (inactive) | -4% (inactive) | 26.8% (inactive) | 2% (inactive) | -1% (inactive) | 46.9% (inactive) | 11% (inactive) | 8% (inactive) | 22.4% (inactive) | 7% (inactive) | 6% (inactive) | -31.7% (inactive) |  |  | 
2 | COC1C(O)C(C)OC(OC2C(Oc3cccc4c(O)c5c(=O)oc6ccc(C)c7c(=O)oc(c34)c5c67)OC(C)C3O[C@H](c4ccccc4)OC32)C1O (stereo partly drawn) | 82% (active) | 96% (active) | 86.5% (active) | 70% (active) | 96% (active) | 88.5% (active) | 73% (active) | 96% (active) | 91% (active) | 59% (inactive) | 96% (active) | 88.3% (active) | 77% (active) | 93% (active) | 77.3% (active) |  |  | 
3 | O=C(NNc1ccnc2cc(Cl)ccc12)/C(=C/c1ccc2c(c1)OCO2)NC(=O)c1ccccc1 | 12% (inactive) | 71% (active) | 90.7% (active) | -18% (inactive) | 46% (inactive) | 77.3% (active) | -4% (inactive) | 47% (inactive) | 86.8% (active) | 2% (inactive) | 64% (inactive) | 79.7% (active) | -2% (inactive) | 71% (active) | 93.1% (active) | -9% (inactive) | 83% (active) | 58.9% (inactive)
4 | O=C(N/C=C/C=C/Sc1ccccc1)OCc1ccccc1 | 6% (inactive) | 97% (active) | 0.05% (inactive) | -6% (inactive) | 98% (active) | 21.8% (inactive) | -20% (inactive) | 98% (active) | 38.6% (inactive) | 23% (inactive) | 97% (active) | -4.35% (inactive) | -8% (inactive) | 98% (active) | 17.6% (inactive) | 5% (inactive) | 99% (active) | 2.2% (inactive)
5 | C=C1C(=O)OC2CC(C)C3C4OC4C(O)C3(C)C(O)C12 (stereo not drawn) | 2% (inactive) | 0% (inactive) | 69.9% (inactive) | 2% (inactive) | 4% (inactive) | 39.1% (inactive) | 4% (inactive) | 8% (inactive) | 65.7% (inactive) | -3% (inactive) | -6% (inactive) | 50.4% (inactive) | 0% (inactive) | -2% (inactive) | 63.6% (inactive) |  |  | 
6 | CC(C)C(NC(=O)CN)C(=O)O (stereo not drawn) (H-Gly-[ξV]-OH) | -165% (inactive) | -152% (inactive) | -7.85% (inactive) and -10.2% (inactive) and -15.5% (inactive) | -46% (inactive) | -52% (inactive) | 3.95% (inactive) and -7.6% (inactive) and -21.6% (inactive) | -62% (inactive) | -64% (inactive) | -0.15% (inactive) and -21.6% (inactive) and -5.05% (inactive) | -59% (inactive) | -60% (inactive) | 35.5% (inactive) and 5.7% (inactive) and -2.4% (inactive) | -146% (inactive) | -116% (inactive) | 16.8% (inactive) and -21.9% (inactive) and -0.65% (inactive) |  |  | 
7 | COc1cccc(NC(=S)C(C#N)C(=O)Nc2cccc(C(F)(F)F)c2)c1 (stereo not drawn) | 66% (inactive) | 95% (active) | 78.2% (active) | 74% (active) | 97% (active) | 84.9% (active) |  |  |  | 52% (inactive) | 88% (active) | 43.1% (inactive) | 88% (active) | 96% (active) | 70.5% (active) | 48% (inactive) | 95% (active) | 87% (active)
8 | Cc1ccccc1N=Nc1ccc(N=Nc2ccc(N)nc2N)c(C)c1 | 2% (inactive) | -23% (inactive) | 31.2% (inactive) | -19% (inactive) | 17% (inactive) | 62.1% (inactive) | -1% (inactive) | 11% (inactive) | 10.1% (inactive) | -4% (inactive) | -27% (inactive) | 15.3% (inactive) | -2% (inactive) | -29% (inactive) | 28.9% (inactive) |  |  | 
9 | CCN1CCC(O)(/C=C/c2ccc(C)cc2)C(C(=O)/C=C/c2ccc(C)cc2)C1 (stereo not drawn) | 20% (inactive) | 98% (active) | 90.1% (active) | 15% (inactive) | 99% (active) | 91.4% (active) | -29% (inactive) | 99% (active) | 91.2% (active) |  |  |  | 24% (inactive) | 98% (active) | 92.7% (active) | 14% (inactive) | 99% (active) | 90.6% (active)
10 | CCOC(=O)C1=C(C(=O)c2ccc(OC)cc2)C(c2c(Cl)cccc2Cl)C(C(=O)c2ccc(OC)cc2)=C(C(=O)OCC)N1 | 8% (inactive) | 19% (inactive) | 53.9% (inactive) |  |  |  | 19% (inactive) | -5% (inactive) | 70.3% (active) | -19% (inactive) | 18% (inactive) | 88.2% (active) | 6% (inactive) | 0% (inactive) | 81.8% (active) | 14% (inactive) | 7% (inactive) | 88.7% (active)
11 | CN(C)c1ccc(/C=C/c2cc[n+](C)c3ccccc23)cc1 | -3% (inactive) and -12% (inactive) | 81% (active) and 53% (inactive) | 95.3% (active) and 71.3% (active) |  |  |  | 3% (inactive) and -10% (inactive) | 92% (active) and 88% (active) | 93.7% (active) and 83.4% (active) | -2% (inactive) and -5% (inactive) | 89% (active) and 57% (inactive) | 96.6% (active) and 66.7% (inactive) | -8% (inactive) and -21% (inactive) | 93% (active) and 80% (active) | 97.7% (active) | -3% (inactive) and -17% (inactive) | 85% (active) and 83% (active) | 97.5% (active) and 82.8% (active)
12 | CCSSc1ccccc1C(=O)NC(CC)CO (stereo not drawn) | 1% (inactive) | 59% (inactive) | 73.5% (active) |  |  |  | 20% (inactive) | 71% (active) | 94.3% (active) | 0% (inactive) | 12% (inactive) | 19.4% (inactive) | 3% (inactive) | 73% (active) | 65.5% (inactive) | -10% (inactive) | 62% (inactive) | 65.5% (inactive)
13 | CC(=O)Nc1ccc(S(=O)(=O)N/N=C/c2ccc(C)cc2)cc1 | 7% (inactive) | 8% (inactive) | -3.15% (inactive) |  |  |  | 15% (inactive) | 6% (inactive) | 7.45% (inactive) | 8% (inactive) | 1% (inactive) | 64.5% (inactive) | 28% (inactive) | 7% (inactive) | -12.4% (inactive) | 26% (inactive) | -1% (inactive) | -38.6% (inactive)
14 | CC1(c2ccccc2)c2ccccc2N(c2ccccc2)C(=O)C1O (stereo not drawn) | 98% (active) | 100% (active) | -2.35% (inactive) and 99.5% (active) | 98% (active) | 100% (active) | 7.75% (inactive) and 99.7% (active) |  |  |  | 96% (active) | 99% (active) | 1.8% (inactive) and 99.2% (active) | 98% (active) | 99% (active) | 10.2% (inactive) and 99.4% (active) | 97% (active) | 99% (active) | -0.35% (inactive) and 99.7% (active)
15 | CC1=CC(C)=Nc2ccc(Cl)cc2N1 | -2% (inactive) | 9% (inactive) | -1.1% (inactive) and 52% (inactive) | 2% (inactive) | 2% (inactive) | 11.4% (inactive) and 2.6% (inactive) |  |  |  | 1% (inactive) | 7% (inactive) | -15.9% (inactive) and -11.8% (inactive) | -2% (inactive) | 7% (inactive) | 9.35% (inactive) and 75.1% (active) | -2% (inactive) | -7% (inactive) | -2.9% (inactive) and 21.6% (inactive)
16 | COc1ccc(/C=C/NC=O)cc1 | -2% (inactive) | -1% (inactive) | -17.2% (inactive) |  |  |  | -2% (inactive) | -1% (inactive) | -9.6% (inactive) |  |  |  | -3% (inactive) | -2% (inactive) | 28.9% (inactive) | 1% (inactive) | 6% (inactive) | 19.8% (inactive)
17 | O=C(CC1(O)C(=O)Nc2ccccc21)c1ccc(Cl)c(Cl)c1 (stereo not drawn) | -5% (inactive) | 26% (inactive) | 84% (active) |  |  |  | 1% (inactive) | 41% (inactive) | 73.4% (active) | -5% (inactive) | -12% (inactive) | 72% (active) | -4% (inactive) | 31% (inactive) | 88.3% (active) | -4% (inactive) | 31% (inactive) | 77.2% (active)
